Data: the supplement of paper PMC6411743
± gives the standard deviation of the averaged measurements. About 6,200 targets were measured; listed, in parts, are those with the largest changes and a random draw of the rest.

Compound: Nc1ncnc2c1ncn2[C@@H]1O[C@H](COP(=O)(O)OP(=O)(O)NP(=O)(O)O)[C@@H](O)[C@H]1O [adenylyl imidodiphosphate]
Experiment: NP40-soluble protein abundance relative to vehicle (solubility fold change) (ratio); higher = more soluble protein in presence of AMP-PNP
In short: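 Crude Jurkat lysate, prepared by Dounce homogenisation, was exposed to eight concentrations from 0.1 to 10 mM for 10 min at room temperature and then 3 min at 37 °C. Solubilisation used 0.8% NP40 with benzonase for 60 min at 4 °C, followed by ultracentrifugation and TMT labelling of the supernatant for LC-MS/MS. After vsn normalisation of intensities, each value is the fold change against the detergent-processed vehicle within each replicate, across three independent experiments.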

Chain of UniProt P07108 (P07108 whole entry): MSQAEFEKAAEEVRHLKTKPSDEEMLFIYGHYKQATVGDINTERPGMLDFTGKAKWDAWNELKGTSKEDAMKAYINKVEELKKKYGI
Chain of UniProt P17301 (P17301 whole entry): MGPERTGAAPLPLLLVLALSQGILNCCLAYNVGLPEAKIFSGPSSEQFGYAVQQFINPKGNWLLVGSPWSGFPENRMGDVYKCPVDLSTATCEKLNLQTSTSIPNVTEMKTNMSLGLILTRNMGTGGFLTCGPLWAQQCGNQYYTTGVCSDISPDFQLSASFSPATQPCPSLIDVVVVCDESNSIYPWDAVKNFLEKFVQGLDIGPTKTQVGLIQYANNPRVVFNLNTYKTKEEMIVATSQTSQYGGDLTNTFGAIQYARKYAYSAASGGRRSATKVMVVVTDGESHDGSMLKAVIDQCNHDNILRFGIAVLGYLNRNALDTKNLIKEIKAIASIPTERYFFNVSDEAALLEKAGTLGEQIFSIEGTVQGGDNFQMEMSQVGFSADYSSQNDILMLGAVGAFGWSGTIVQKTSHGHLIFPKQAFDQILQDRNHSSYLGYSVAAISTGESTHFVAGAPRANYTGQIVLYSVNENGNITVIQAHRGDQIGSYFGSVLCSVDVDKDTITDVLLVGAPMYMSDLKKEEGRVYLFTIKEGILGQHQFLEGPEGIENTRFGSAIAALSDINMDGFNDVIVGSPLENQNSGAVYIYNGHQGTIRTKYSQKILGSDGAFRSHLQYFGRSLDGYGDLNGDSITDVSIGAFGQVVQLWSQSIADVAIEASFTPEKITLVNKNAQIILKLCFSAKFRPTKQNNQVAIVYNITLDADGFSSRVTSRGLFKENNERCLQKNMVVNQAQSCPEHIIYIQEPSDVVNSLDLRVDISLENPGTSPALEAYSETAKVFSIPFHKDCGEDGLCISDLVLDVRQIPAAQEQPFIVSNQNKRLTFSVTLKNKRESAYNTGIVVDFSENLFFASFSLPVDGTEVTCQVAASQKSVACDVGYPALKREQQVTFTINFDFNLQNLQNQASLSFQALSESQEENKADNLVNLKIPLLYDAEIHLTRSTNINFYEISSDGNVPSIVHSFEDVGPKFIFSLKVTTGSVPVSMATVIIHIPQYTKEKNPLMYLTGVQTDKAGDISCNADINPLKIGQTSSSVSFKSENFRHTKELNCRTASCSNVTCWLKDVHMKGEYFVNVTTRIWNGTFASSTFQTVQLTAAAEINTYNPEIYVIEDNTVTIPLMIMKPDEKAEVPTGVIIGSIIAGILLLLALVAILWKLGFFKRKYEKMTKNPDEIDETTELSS
Chain of UniProt P20073 (P20073 whole entry): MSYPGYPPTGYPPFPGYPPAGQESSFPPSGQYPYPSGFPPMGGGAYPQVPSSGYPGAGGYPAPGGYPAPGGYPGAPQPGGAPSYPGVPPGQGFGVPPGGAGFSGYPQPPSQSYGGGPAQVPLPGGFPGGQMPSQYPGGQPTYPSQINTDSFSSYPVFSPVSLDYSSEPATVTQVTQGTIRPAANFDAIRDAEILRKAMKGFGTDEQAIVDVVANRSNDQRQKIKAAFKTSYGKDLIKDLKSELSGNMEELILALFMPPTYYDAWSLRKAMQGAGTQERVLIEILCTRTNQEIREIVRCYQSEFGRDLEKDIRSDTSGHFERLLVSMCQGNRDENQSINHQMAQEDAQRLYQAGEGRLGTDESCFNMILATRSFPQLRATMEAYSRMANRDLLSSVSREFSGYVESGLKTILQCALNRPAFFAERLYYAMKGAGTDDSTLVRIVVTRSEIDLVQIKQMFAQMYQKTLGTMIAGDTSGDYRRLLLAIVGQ
Chain of UniProt P00167 (P00167 whole entry): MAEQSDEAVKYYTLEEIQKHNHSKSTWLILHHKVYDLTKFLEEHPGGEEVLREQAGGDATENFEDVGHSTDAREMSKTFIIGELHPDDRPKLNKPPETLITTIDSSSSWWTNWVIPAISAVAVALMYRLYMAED
Chain of UniProt P13807 (P13807 whole entry): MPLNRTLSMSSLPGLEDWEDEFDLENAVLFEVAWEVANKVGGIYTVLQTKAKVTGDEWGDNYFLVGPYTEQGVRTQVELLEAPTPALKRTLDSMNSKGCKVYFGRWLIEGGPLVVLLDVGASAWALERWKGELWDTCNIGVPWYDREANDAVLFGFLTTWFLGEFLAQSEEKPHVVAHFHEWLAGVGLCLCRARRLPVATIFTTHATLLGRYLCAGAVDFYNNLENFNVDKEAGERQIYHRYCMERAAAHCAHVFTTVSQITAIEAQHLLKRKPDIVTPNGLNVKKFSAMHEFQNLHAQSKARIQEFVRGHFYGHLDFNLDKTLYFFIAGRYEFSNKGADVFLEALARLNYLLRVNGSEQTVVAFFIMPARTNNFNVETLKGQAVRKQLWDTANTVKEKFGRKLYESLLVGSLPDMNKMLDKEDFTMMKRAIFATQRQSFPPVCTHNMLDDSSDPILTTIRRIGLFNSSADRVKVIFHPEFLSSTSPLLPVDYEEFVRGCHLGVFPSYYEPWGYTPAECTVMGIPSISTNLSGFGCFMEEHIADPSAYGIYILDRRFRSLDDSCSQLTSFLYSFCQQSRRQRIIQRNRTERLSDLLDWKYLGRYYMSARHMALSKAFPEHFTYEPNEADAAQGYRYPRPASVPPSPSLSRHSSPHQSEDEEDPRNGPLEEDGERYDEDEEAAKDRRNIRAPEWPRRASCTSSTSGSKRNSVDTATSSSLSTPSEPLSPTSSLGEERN
Chain of UniProt P16401 (P16401 whole entry): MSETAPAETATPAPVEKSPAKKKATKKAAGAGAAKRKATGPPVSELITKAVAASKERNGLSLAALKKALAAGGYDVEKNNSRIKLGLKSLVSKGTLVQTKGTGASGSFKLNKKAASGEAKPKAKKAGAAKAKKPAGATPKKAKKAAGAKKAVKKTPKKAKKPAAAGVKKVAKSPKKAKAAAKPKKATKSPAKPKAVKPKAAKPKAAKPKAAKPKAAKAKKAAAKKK
Chain of UniProt Q0VDF9 (Q0VDF9 whole entry): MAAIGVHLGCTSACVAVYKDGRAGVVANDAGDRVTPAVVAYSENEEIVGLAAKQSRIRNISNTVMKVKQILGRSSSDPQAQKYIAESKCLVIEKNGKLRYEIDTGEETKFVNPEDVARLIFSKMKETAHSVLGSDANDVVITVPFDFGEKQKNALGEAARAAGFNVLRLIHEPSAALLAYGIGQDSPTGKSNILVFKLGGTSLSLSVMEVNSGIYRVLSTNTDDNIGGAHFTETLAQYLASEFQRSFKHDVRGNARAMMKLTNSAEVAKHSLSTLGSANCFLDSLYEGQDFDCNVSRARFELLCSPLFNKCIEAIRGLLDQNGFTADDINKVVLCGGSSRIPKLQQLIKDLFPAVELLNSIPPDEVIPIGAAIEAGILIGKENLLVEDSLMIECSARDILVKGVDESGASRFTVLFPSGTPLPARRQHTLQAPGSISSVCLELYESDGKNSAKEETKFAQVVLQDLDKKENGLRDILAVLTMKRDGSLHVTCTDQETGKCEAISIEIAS
Chain of UniProt Q10589 (Q10589 whole entry): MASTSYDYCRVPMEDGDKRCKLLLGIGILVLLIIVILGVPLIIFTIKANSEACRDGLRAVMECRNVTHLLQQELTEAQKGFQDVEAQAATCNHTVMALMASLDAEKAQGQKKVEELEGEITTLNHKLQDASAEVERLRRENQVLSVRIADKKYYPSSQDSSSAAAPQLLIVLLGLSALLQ
Chain of UniProt Q00534 (Q00534 whole entry): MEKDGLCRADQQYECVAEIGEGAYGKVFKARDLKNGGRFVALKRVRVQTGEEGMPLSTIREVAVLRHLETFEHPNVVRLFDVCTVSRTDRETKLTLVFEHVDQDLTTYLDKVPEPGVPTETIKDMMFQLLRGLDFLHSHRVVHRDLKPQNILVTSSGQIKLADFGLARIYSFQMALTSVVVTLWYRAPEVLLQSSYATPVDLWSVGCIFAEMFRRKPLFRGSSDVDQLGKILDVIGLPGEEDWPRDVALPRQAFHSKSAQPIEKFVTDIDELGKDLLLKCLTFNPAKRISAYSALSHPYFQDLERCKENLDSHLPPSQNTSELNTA
Chain of UniProt P51659 (P51659 whole entry): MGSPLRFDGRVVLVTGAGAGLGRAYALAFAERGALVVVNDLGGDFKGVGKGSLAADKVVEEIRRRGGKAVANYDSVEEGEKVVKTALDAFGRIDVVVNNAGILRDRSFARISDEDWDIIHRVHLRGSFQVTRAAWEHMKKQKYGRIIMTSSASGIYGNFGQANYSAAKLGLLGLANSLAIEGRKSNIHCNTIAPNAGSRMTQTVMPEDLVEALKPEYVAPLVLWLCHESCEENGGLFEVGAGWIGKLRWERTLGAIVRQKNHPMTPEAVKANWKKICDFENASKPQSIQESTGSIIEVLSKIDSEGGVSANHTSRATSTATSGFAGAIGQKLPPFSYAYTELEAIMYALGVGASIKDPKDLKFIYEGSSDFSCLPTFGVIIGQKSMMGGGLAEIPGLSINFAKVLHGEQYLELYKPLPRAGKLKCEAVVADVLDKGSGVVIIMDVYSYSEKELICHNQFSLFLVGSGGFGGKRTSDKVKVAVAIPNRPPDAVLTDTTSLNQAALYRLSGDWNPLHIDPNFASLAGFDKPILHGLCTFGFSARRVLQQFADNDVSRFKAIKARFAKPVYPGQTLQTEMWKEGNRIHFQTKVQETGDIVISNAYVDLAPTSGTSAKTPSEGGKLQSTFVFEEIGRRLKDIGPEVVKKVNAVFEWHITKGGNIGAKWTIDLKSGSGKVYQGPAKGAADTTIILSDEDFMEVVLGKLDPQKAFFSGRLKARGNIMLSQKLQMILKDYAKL
Chain of UniProt O75531 (O75531 whole entry): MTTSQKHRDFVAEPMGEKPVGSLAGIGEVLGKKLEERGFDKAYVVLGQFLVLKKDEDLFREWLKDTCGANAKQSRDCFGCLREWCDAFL
Chain of UniProt P61289 (P61289 whole entry): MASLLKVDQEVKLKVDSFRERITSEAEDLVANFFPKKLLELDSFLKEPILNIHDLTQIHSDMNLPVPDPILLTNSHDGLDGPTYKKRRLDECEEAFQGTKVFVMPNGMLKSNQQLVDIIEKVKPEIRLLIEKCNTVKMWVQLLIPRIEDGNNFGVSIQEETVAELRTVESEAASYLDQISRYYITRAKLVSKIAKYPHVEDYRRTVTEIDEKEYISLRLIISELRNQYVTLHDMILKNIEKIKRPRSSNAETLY

Target	NP40-soluble protein abundance (concentration: 1mM)	NP40-soluble protein abundance (concentration: 2mM)	NP40-soluble protein abundance (concentration: 4mM)	NP40-soluble protein abundance (concentration: 6mM)	NP40-soluble protein abundance (concentration: 8mM)	NP40-soluble protein abundance (concentration: 10mM)
ARID4A (UniProt P29374)	1.06 ± 0.053	1.07 ± 0.039	1.07 ± 0.036	1.03 ± 0.031	1.01 ± 0.032	1.07 ± 0.033
PSMB4 (UniProt P28070)	0.931 ± 0.043	0.905 ± 0.048	0.918 ± 0.096	0.971 ± 0.046	0.968 ± 0.071	1 ± 0.13
SFPQ (UniProt P23246)	1.15 ± 0.054	1.25 ± 0.076	1.41 ± 0.12	1.68 ± 0.26	1.75 ± 0.28	2.02 ± 0.41
UniProt P55060|P55060-3	1 ± 0.012	1.02 ± 0.11	0.987 ± 0.032	1.01 ± 0.04	0.985 ± 0.027	1.02 ± 0.04
BANF1 (UniProt O75531)	2.32 ± 0.38	2.76 ± 0.16	3 ± 0.25	3.73 ± 0.25	4.03 ± 0.2	4.25 ± 0.21
UniProt P28331|P28331-2	0.972 ± 0.037	0.935 ± 0.081	0.954 ± 0.059	0.949 ± 0.055	0.938 ± 0.037	0.942 ± 0.086
HMGN2 (UniProt P05204)	1.06 ± 0.04	1.15 ± 0.12	1.09 ± 0.05	1.25 ± 0.081	1.16 ± 0.21	1.54 ± 0.28
ECHS1 (UniProt P30084)	0.9976 ± 0.0068	0.9885 ± 0.006	0.955 ± 0.029	0.994 ± 0.02	0.963 ± 0.017	0.961 ± 0.015
FXR2 (UniProt P51116)	1.07 ± 0.022	1.1 ± 0.023	1.2 ± 0.025	1.24 ± 0.076	1.33 ± 0.051	1.39 ± 0.12
CDK6 (UniProt Q00534)	0.987 ± 0.029	0.951 ± 0.022	0.959 ± 0.03	0.967 ± 0.012	0.945 ± 0.033	0.91 ± 0.029
UniProt P26038|V9GZ54	0.967 ± 0.13	1.06 ± 0.14	0.988 ± 0.13	0.916 ± 0.088	0.935 ± 0.012	0.936 ± 0.067
UniProt P16383|P16383-2	1.05 ± 0.038	1.09 ± 0.044	1.101 ± 0.0092	1.08 ± 0.03	1.07 ± 0.033	1.097 ± 0.0024
UniProt P60228	1.04 ± 0.073	1.04 ± 0.077	1.1 ± 0.11	1.18 ± 0.12	1.24 ± 0.12	1.33 ± 0.2
UniProt O95453|O95453-2|O95453-3	1.02 ± 0.018	0.975 ± 0.042	0.9979 ± 0.0039	0.991 ± 0.026	0.997 ± 0.016	0.968 ± 0.013
HIST1H1B (UniProt P16401)	1.052 ± 0.0074	1.18 ± 0.18	1.15 ± 0.11	1.27 ± 0.22	1.32 ± 0.21	1.59 ± 0.19
UniProt P20073|P20073-2	0.966 ± 0.053	0.996 ± 0.093	0.989 ± 0.069	0.998 ± 0.086	1.04 ± 0.052	0.995 ± 0.096
UniProt P52948|P52948-2|P52948-5|P52948-6	1.07 ± 0.047	1.1 ± 0.015	1.13 ± 0.018	1.22 ± 0.056	1.28 ± 0.02	1.417 ± 0.011
UniProt P00167|P00167-2	0.995 ± 0.028	0.984 ± 0.033	0.936 ± 0.036	0.992 ± 0.011	0.948 ± 0.021	0.966 ± 0.012
DBI (UniProt P07108)	1.04 ± 0.064	1.06 ± 0.055	0.987 ± 0.015	0.96 ± 0.041	0.928 ± 0.025	0.997 ± 0.1
UniProt P51608-2|P51608|A0A087WXF0	1.04 ± 0.023	1.06 ± 0.016	1.04 ± 0.046	1.07 ± 0.019	1.07 ± 0.028	1.15 ± 0.042
UniProt P13807|P13807-2	0.947 ± 0.11	0.922 ± 0.065	0.895 ± 0.096	0.867 ± 0.14	0.876 ± 0.098	0.863 ± 0.16
MPP1 (UniProt Q00013)	1.01 ± 0.015	0.964 ± 0.035	1.01 ± 0.028	0.978 ± 0.028	1.01 ± 0.048	0.986 ± 0.034
ITGA2 (UniProt P17301)	0.9944 ± 0.0014	1.02 ± 0.084	0.988 ± 0.024	1.019 ± 0.0071	1.01 ± 0.025	1.04 ± 0.011
UniProt P61289|P61289-2	0.983 ± 0.064	0.955 ± 0.12	0.808 ± 0.23	0.886 ± 0.17	0.999 ± 0.037	0.968 ± 0.1
UniProt Q10589|Q10589-2	1.0272 ± 0.00052	1.04 ± 0.011	1.03 ± 0.025	1.03 ± 0.028	1.05 ± 0.056	1.04 ± 0.048
TBL3 (UniProt Q12788)	1.07 ± 0.02	1.15 ± 0.05	1.21 ± 0.023	1.35 ± 0.027	1.46 ± 0.024	1.53 ± 0.075
UniProt P36639|P36639-2|P36639-3|P36639-4	1 ± 0.037	0.988 ± 0.059	1.09 ± 0.085	1.03 ± 0.022	1.07 ± 0.012	1.06 ± 0.065
HSD17B4 (UniProt P51659)	1.01 ± 0.034	0.967 ± 0.026	1.04 ± 0.041	1.09 ± 0.058	1.12 ± 0.033	1.1 ± 0.034
HSPA14 (UniProt Q0VDF9)	1.01 ± 0.046	0.998 ± 0.032	1.01 ± 0.034	1.012 ± 0.0091	1.03 ± 0.059	1.02 ± 0.049
METAP1 (UniProt P53582)	1.05 ± 0.046	1.06 ± 0.081	1.16 ± 0.071	1.31 ± 0.046	1.37 ± 0.061	1.38 ± 0.074
